Inconclusive results are not listed. Active and inactive are the calls of the source. Unless noted, calls follow the shape of the dose curve; as a rule, active = well fitted curve in either direction with a large enough effect (not every such curve was filed as active); inconclusive = small, poorly fitted or top-dose-only effect, or another doubt; inactive = flat fitted curve, though single readings scatter.

Experimental findings from PubChem BioAssay (NCATS) are described below.

Experiment [1] has as its target Lysosomal acid glucosylceramidase (Homo sapiens) (UniProt P04062). Kind of experiment: Glucocerebrosidase-p2 (AID 348; in the data active = potency below about 10 µM; also: potency is read from the fitted curve at half-maximal effect). The note with it: purified GBA, blue fluorogenic substrate, 40 min. In outline: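 Normal human glucocerebrosidase (0.2 nM) with blue fluorogenic substrate (80 uM final) in citrate/phosphate pH 5.9 with 10mM sodium taurocholate, 0.01% tween-20; 40 min RT, NaOH/glycine stop; fluorescence Ex 365/Em 440; AC50 from a titration from 0.6 nM upwards.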

Experiment [2] in a line: AP1 Signaling Pathway (AID 357).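 Also: ME-180 reporter cells stimulated with EGF at its EC50 level; % is scaled to controls: 0 for no effect and ±100 for the full control effect.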 An outline of the steps: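 Cells are seeded overnight, exposed to compound titrations and an EC50 level of EGF for 5 hours at 37 °C, then loaded with CCF4 dye for 2.5 hours. Beta-lactamase activity under the AP-1 element is read as a blue/green ratio.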
Experiment [3] is described as follows: NFAT Signaling Pathway (AID 444).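 Also: carbachol stimulus at about its EC50 of 1 µM final; % is scaled to controls: 0 for no effect and ±100 for the full control effect.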 The note with it: Jurkat NFAT-bla M1, carbachol, beta-lactamase ratio, 5 h; at 7.69 µM (top of the series). An outline of the steps:
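Read-out: CCF4 FRET ratio (460 nm/530 nm) after 1 h RT dye loading, used for %activity and AC50 from titration series. Cells: Jurkat NFAT-β-lactamase/M1 line, treated with compound plus 1 uM carbachol for 5 h, 37 °C.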

A short description of experiment [4]: Stat Signaling Pathway (AID 446).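 Also: ME-180 cervical cancer cells given 40 pM IL-6 alongside compound; SIE-controlled beta-lactamase reporter measured as 460/530 nm FRET emission ratio; % is scaled to controls: 0 for no effect and ±100 for the full control effect.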 An outline of the steps: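 FRET read-out (405 nm excitation, 460/530 nm emission) of a beta-lactamase reporter under a STAT-inducible element in ME-180 cervical carcinoma cells. Cells with compound receive 40 pM IL-6 for 5 h. Values are normalised to AC90 stimulation and AC90 JAK-inhibitor controls.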
In experiment [5] the target is Glucocorticoid receptor (Homo sapiens) (UniProt P04150). In words: GR-EFC Redistribution (AID 451; calls by dose curve; also: potency is read from the fitted curve at half-maximal effect). The note with it: CHO-K1 GR-EFC translocation, beta-gal luminescence, 2 h. In outline: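 Translocation of GR-ED fusion to nuclear EA restores b-gal, read by luminescence after 1 h room-temperature detection. Engineered CHO-K1 biosensor cells, 1,000/well, exposed 2 h at 37 C to titrations up to 46 uM final.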

Experiment [6] addresses Mitogen-activated protein kinase 10 (Mus musculus) (UniProt Q61831). In words: JNK3 AlphaScreen Assay (AID 530).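 Also: kinase came from lysate of stimulated human HepG2 cells; signal reports phosphorylation of biotinylated GST-cJun 1-79 at Ser73 with 10 µM ATP; % is scaled to controls: 0 for no effect and ±100 for the full control effect.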 In outline: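 Kinase buffer: 20 mM Tris-HCl pH 7.6, 10 mM MgCl2, 1 mM DTT, 0.1 mM Na3VO4, 0.01% Tween-20; ATP 10 uM. Substrate biotin-GST-cJun(1-79), enzyme from activated HepG2 lysates. Detection by Ser73 phospho-antibody AlphaScreen.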
The target in experiment [7] is 3',5'-cyclic-AMP phosphodiesterase 4B (Homo sapiens) (UniProt Q07343). Kind of experiment: qHTS Assay for Inhibitors of PDE-IV (AID 607; active = well fitted activation curve with a large enough effect in the main read-out, with a control signal flat, not every such curve was filed as active; also: % of control where 0% means no effect). In outline: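 Cell-based read-out of cAMP via a modified cyclic nucleotide-gated channel and membrane potential dye (535/590 nm) in HEK293 cells expressing PDE4 endogenously. Compounds tested up to 22.9 uM final; 100 uM RO 20-1724 reference.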

Experiment [8] in a line: qHTS Assay for Identification of Small Molecule Agonists for Hypoxia Response Element Signaling Pathway (AID 914; active = well fitted activation curve with a large enough effect in the signal ratio, with a control signal flat, not every such curve was filed as active; the % refers to the signal ratio; also: % of control where 0% means no effect). Conditions: ME-180 HRE-bla reporter, beta-lactamase ratio, CoCl2, 17 h; activation: stronger effect = higher value. An outline of the steps: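 ME-180 cells carrying an HRE-driven beta-lactamase reporter were treated with compounds in a titration series plus an EC50 level of CoCl2 for 17 h at 37 degrees Celsius; CCF4 readout as the 460nm/530nm ratio gave AC50 values.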
(In general: qHTS replaces the single test concentration by a dilution series.)

Experiment [9] can be described thus: qHTS Assay for Lipid Storage Modulators (AID 1519; calls by dose curve). Conditions: Drosophila S3 cells, BODIPY lipid droplet/cell ratio, laser cytometry, cells loaded with oleic acid; for activity change, negative = inhibition: at 57.5 µM (top of the series). In outline: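 Cells seeded at 5,000 per well were treated with compounds over a concentration series and loaded with oleic acid (400 uM, as added). Lipid droplet fluorescence (488 nm excitation, 500-530 nm channel) was read by laser-scanning cytometry and normalized to 20 uM Triacsin C.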

The nature of experiment [10]: Primary qHTS for small molecule stabilizers of the endoplasmic reticulum resident proteome: Secreted ER Calcium Modulated Protein (SERCaMP) assay (AID 1508630; active = well fitted curve in the direction sought with a large enough effect; an effect the other way counts as inactive or inconclusive; also: % is scaled to controls: 0 for no effect and ±100 for the full control effect). In outline: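 The SH-SY5Y reporter protocol was run at 3 concentrations up to 38.3 uM (primary) or 11 concentrations (follow-up): 16 h compound, 100 nM thapsigargin for 4 h, then extracellular luciferase luminescence.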

In experiment [11] the target is Cytochrome P450 1A2 (Homo sapiens) (UniProt P05177). Kind of experiment: p450-cyp1a2 (AID 410; calls by dose curve). An outline of the steps: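 Read-out is luminescence from luciferin produced by CYP1A2 demethylation of Luciferin-ME (100uM, at Km). Detection reagent stopped the 60 min NADPH-dependent reaction; signals were normalized to 57 uM furafylline.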
Experiment [12] addresses Cytochrome P450 3A4 (Homo sapiens) (UniProt P08684). In words: qHTS Assay for Inhibitors and Substrates of Cytochrome P450 3A4 (AID 884; active = well fitted curve in the direction sought with a large enough effect; an effect the other way counts as inactive or inconclusive; also: % is scaled to controls: 0 for no effect and ±100 for the full control effect; nearly all actives have a fitted effect of over 50% in size). An outline of the steps:
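Luminescent readout of luciferin produced by CYP3A4 (20 nM) dealkylation of Luciferin-PPXE, 25 uM (its KM). NADPH-driven reaction ran 60 min at RT after 10 min compound preincubation; data scaled to 57 uM ketoconazole as 100% inhibition.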

Experiment [13] has the same target. In words: qHTS Assay for Activators of Cytochrome P450 3A4 (AID 885; active = well fitted curve in the direction sought with a large enough effect; an effect the other way counts as inactive or inconclusive; also: nearly all actives have a fitted effect of over 65% in size; also: potency is read from the fitted curve at half-maximal effect). An outline of the steps: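 Luminescent readout of luciferin formed from 25 uM Luciferin-PPXE (KM level) by 20 nM CYP3A4 in 200 mM KPO4, with 60 min NADPH-driven reaction at room temperature after 10 min compound exposure. Ketoconazole (57 uM) defined 100% inhibition.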
Experiment [14] in a line: Confirmation and Secondary Assay for Modulators of Hemoglobin Beta Chain Splicing at IVS2 654 locus (AID 910; active = well fitted curve in the direction sought with a large enough effect; an effect the other way counts as inactive or inconclusive;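 also: HeLa cells stably carrying EGFP split by mutant beta-globin IVS2-654 intron; per-well total GFP intensity by laser scanning cytometry after 2-day treatment; % of control where 0% means no effect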). In outline:
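Readout: per-well total peak green fluorescence (488 nm ex, 500–520 nm em) from objects 5–250 µm, reflecting correct splicing of an EGFP-654 reporter. Compounds were applied for 2 days at 37 °C to overnight-plated HeLa EGFP-654 cells; controls were DMSO and 500 nM IVS2-654 PNA.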

A short description of experiment [15]: Confirmation and Secondary Assay for Modulators of Hemoglobin Beta Chain Splicing at IVS2 705 locus (AID 930; active = well fitted curve in the direction sought with a large enough effect; an effect the other way counts as inactive or inconclusive;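 also: HeLa cells stably expressing the EGFP-705 splicing reporter; % of control where 0% means no effect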). An outline of the steps:
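HeLa cells stably carrying EGFP interrupted by mutant beta-globin IVS2-705 intron (CMV-driven) were seeded at 500 cells/well, treated next day with compound for 2 days at 37C; corrected splicing restores EGFP, read as total peak GFP intensity per well.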

In experiment [16] the target is Ubiquitin carboxyl-terminal hydrolase 1 (Homo sapiens) (UniProt O94782). In words: Inhibitors of USP1/UAF1: Pilot qHTS (AID 504865; active = well fitted curve in the direction sought with a large enough effect; an effect the other way counts as inactive or inconclusive;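 also: rhodamine fluorescence freed from ubiquitin-rhodamine substrate followed over time; top concentration of the series differs between compounds; % is scaled to controls: 0 for no effect and ±100 for the full control effect; nearly all actives have a fitted effect of over 35% in size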). An outline of the steps:
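USP1/UAF1 complex (1nM) preincubated with compound 15 min at room temperature, then Ub-Rho substrate (150nM final) added. Fluorescence read kinetically at 480/540 nm, 6 reads every 60 seconds. Buffer: 50mM HEPES pH 7.8, 0.5mM EDTA, 0.1 mg/ml BSA, 1mM TCEP, 0.01% Tween-20.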

Experiment [17] deals with Glucocorticoid receptor (Homo sapiens) (UniProt P04150). Kind of experiment: GR-GFP Redistribution (AID 450;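 active = compounds whose dose series gives a full or clear partial fitted curve of increased nuclear translocation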; also: potency is read from the fitted curve at half-maximal effect). Conditions: U2OS GR-GFP nuclear translocation, laser cytometry, 2 h.
Experiment [18] concerns the target Cytochrome P450 2C9 (Homo sapiens) (UniProt P11712). Kind of experiment: qHTS Assay for Inhibitors and Substrates of Cytochrome P450 2C9 (AID 883; active = well fitted curve in the direction sought with a large enough effect; an effect the other way counts as inactive or inconclusive; also: potency is read from the fitted curve at half-maximal effect; nearly all actives have a fitted effect of over 60% in size). An outline of the steps:
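Turnover of Luciferin-H (100uM, KM) by 10nM human CYP2C9 was measured over 60 min at 37C with NADPH regeneration; inhibitors and some substrates reduce luminescence. Data normalized to sulphaphenazole 57uM.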

Where [19] appears, read: measured here: cell count channel max response.
Where [20] appears, read: measured here: lipid channel max response.

Sequence of 3',5'-cyclic-AMP phosphodiesterase 4B (Homo sapiens) (Q07343 whole entry, looked up): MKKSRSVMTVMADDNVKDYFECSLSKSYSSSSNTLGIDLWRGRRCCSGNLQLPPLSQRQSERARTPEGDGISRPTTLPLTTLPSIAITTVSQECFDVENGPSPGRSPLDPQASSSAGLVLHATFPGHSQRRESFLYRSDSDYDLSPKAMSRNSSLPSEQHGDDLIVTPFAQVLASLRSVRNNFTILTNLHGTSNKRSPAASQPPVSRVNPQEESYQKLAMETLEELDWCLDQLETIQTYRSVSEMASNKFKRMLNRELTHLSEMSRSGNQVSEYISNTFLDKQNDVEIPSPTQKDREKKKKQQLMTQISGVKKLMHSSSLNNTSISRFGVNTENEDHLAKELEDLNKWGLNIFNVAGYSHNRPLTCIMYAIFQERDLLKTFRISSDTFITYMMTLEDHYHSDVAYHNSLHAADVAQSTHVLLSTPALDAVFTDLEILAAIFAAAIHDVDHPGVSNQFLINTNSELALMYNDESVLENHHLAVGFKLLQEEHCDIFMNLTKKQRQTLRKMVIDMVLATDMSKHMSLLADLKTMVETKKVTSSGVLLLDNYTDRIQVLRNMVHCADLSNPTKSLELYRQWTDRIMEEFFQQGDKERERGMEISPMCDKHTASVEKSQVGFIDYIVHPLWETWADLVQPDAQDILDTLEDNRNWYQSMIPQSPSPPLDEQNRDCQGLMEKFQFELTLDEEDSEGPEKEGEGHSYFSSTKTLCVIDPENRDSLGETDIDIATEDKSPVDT
Sequence of Glucocorticoid receptor (Homo sapiens) (P04150 whole entry, looked up, the tested form may be a part): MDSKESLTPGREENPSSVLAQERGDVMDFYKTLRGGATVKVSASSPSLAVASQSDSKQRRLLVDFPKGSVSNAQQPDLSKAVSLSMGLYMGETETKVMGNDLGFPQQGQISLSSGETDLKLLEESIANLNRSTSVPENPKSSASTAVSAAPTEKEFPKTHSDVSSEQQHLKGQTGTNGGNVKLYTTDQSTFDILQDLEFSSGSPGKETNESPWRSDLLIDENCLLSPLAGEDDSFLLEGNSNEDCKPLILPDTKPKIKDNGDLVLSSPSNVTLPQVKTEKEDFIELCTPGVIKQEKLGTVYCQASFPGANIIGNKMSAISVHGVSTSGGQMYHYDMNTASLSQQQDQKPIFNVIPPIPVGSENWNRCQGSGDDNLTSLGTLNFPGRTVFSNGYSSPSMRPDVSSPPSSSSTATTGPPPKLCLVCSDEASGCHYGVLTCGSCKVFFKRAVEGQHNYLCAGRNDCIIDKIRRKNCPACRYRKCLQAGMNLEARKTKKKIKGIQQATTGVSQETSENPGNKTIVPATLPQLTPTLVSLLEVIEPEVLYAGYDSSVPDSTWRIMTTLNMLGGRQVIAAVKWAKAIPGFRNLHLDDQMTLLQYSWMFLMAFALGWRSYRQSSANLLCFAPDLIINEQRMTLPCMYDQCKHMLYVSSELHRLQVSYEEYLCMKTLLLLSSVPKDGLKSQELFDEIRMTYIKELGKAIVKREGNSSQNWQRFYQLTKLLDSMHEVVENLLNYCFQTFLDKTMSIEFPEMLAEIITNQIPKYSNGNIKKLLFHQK
Sequence of Cytochrome P450 3A4 (Homo sapiens) (P08684 whole entry, looked up): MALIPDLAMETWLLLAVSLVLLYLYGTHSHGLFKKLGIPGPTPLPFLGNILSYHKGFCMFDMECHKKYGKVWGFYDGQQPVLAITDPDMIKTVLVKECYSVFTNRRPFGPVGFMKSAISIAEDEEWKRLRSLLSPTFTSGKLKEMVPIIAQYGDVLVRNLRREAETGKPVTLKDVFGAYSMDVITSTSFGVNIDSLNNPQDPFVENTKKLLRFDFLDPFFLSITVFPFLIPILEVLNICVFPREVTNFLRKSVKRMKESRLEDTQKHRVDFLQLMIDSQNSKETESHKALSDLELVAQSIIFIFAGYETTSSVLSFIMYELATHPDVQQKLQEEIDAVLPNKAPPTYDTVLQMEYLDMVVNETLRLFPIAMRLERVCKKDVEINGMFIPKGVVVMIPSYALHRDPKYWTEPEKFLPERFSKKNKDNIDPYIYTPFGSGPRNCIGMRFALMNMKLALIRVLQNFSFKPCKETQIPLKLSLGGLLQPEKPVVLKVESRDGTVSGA
Sequence of Cytochrome P450 1A2 (Homo sapiens) (P05177 whole entry, looked up): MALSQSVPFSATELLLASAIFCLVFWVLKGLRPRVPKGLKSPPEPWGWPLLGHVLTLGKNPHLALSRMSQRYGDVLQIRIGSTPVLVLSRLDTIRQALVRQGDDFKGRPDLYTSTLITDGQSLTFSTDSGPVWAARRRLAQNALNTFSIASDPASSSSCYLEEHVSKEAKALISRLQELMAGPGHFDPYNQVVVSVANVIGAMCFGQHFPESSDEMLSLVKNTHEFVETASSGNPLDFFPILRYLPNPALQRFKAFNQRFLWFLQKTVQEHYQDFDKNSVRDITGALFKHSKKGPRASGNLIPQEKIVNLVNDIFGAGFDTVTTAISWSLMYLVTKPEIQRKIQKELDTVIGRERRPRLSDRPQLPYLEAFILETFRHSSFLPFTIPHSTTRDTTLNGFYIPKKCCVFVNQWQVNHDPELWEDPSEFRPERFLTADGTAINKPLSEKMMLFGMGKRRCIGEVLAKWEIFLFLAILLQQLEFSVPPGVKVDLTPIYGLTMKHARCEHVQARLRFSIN
Sequence of Lysosomal acid glucosylceramidase (Homo sapiens) (P04062 whole entry, looked up): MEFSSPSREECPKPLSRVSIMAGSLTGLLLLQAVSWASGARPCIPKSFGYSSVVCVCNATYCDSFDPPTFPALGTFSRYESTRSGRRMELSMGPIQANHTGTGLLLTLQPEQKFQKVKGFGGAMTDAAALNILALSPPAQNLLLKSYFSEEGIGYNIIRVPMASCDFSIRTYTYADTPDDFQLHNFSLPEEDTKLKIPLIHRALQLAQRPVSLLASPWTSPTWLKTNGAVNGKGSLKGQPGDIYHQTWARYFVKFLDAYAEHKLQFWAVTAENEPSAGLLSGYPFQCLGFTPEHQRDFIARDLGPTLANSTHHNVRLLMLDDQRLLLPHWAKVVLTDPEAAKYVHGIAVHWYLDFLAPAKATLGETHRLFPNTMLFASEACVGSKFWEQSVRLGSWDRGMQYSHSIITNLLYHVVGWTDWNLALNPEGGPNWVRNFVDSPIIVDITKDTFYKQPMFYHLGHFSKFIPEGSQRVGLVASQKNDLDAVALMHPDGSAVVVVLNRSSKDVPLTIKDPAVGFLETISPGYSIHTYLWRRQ
Sequence of Ubiquitin carboxyl-terminal hydrolase 1 (Homo sapiens) (O94782 whole entry, looked up): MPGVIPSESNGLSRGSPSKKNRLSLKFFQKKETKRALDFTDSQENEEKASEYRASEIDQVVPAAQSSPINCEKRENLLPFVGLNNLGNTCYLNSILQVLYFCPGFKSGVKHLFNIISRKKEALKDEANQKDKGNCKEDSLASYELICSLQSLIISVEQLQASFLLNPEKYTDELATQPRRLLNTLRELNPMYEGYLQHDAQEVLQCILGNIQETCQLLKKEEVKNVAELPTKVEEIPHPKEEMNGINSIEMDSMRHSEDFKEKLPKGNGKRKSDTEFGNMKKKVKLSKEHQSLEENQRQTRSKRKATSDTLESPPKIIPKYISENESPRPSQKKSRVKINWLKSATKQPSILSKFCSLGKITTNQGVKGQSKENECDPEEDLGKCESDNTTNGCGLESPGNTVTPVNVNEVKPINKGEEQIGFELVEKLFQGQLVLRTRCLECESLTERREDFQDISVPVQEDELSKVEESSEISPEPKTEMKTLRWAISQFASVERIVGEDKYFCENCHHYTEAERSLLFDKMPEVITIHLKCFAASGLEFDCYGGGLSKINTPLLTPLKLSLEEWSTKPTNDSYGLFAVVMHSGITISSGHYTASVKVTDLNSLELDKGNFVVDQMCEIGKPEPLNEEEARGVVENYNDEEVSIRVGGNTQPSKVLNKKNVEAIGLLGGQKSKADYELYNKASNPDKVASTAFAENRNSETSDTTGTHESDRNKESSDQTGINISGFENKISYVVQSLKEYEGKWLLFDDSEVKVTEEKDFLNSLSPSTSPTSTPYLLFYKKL
Sequence of Cytochrome P450 2C9 (Homo sapiens) (P11712 whole entry, looked up): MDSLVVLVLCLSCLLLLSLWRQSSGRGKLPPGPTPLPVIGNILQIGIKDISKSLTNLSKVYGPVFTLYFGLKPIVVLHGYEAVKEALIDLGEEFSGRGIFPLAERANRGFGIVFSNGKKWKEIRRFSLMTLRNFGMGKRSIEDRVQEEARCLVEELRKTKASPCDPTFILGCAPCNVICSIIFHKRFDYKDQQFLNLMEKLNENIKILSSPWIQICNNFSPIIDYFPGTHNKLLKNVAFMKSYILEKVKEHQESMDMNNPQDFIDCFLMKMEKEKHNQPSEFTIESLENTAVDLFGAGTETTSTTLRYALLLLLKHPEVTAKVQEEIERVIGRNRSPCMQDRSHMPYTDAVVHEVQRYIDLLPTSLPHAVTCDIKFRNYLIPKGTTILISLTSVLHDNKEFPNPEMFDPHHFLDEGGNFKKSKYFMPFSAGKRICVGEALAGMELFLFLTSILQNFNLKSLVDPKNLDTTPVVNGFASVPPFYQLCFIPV

Regarding `c1cnc(N2CCCC3(CCNCC3)C2)nc1`, the Potency in experiment [1] is > 11.4 µM (inactive); in experiment [5], > 46 µM (inactive). Moreover, the compound was classed as inactive in experiment [2], in [4], in [6] and in experiment [10]. Further, the activity change, negative = inhibition in [3] was -26.8% (inactive); in experiment [9], 7.13% (inactive). Also, the Potency result in experiment [7] was “inactive”. In experiment [8], the activation is 6.96% (inactive). Moreover, the max response in experiment [9] (setting [19]) turned out to be 9.32%; in experiment [9] (setting [20]), 19.3%.

Turning to `O=C(Oc1ccccc1)N1CCC2(CCN(Cc3ccccc3)CC2)CC1`, the compound was called inactive in [2], in experiment [4], in [6] and in experiment [10]. The Potency result in experiment [11], in experiment [7] and in experiment [12] was “inactive” each time. Further, the Potency in experiment [5] is > 46 µM (inactive). Moreover, the activity change, negative = inhibition in experiment [9] was 2.23% (inactive). The max response in experiment [9] (setting [19]) came to 2.36%; in [9] (setting [20]), 6.48%.

`CN1CCCC2(CCN(C(=O)Oc3ccccc3)CC2)C1`: the Potency in experiment [1] was > 11.4 µM (inactive); in [5], > 46 µM (inactive). For the same compound, the outcome in experiment [2], in [4], in experiment [6] and in [10] was inactive. Further, in [9], the activity change, negative = inhibition is -5.13% (inactive). In addition, the max response in experiment [9] (setting [19]) was 1.15%; in experiment [9] (setting [20]), -1.11%.

In the case of `COC(=O)N1CCC2(CCN(CC(C)C)CC2)CC1`, the call in [2], in [4], in experiment [6] and in experiment [10] was inactive. In addition, the Potency result in experiment [11] and in experiment [7] was “inactive” throughout. For the same compound, in [5], the Potency is > 46 µM (inactive). The activity change, negative = inhibition in [9] was 0.631% (inactive). Further, the max response in experiment [9] (setting [19]) was -7.4%; in [9] (setting [20]) it was -4.41%.

For `CN1CC[C@@]2(CCCN(C(=O)c3csnn3)C2)C1`, the result in experiment [2], in experiment [4], in [6] and in experiment [10] was inactive. Moreover, the Potency entry in experiment [11] and in experiment [7] was “inactive” throughout. Also, the activity change, negative = inhibition was -23.3% (inactive) in experiment [3] and -3.58% (inactive) in experiment [9]. In [5], the Potency was > 46 µM (inactive). Also, the max response in experiment [9] (setting [19]) was -13.7%; in experiment [9] (setting [20]), -16.8%.

Regarding `CC(C)CN1CC[C@@]2(CCCN(C(=O)c3ccncc3)C2)C1`, the outcome in experiment [2], in [4], in experiment [6] and in experiment [10] was inactive. Also, the activity change, negative = inhibition in [3] was -22.2% (inactive); in experiment [9], 2.73% (inactive). For the same compound, the Potency in experiment [5] is > 46 µM (inactive). For the same compound, the Potency result in experiment [7] was “inactive”. In addition, the max response in [9] (setting [19]) is -1.41%; in experiment [9] (setting [20]), 4.49%.

For the compound `CN1CCCCC1c1ccc(-c2cccnc2)nc1` (stereo not given), the Potency entry in [13], in experiment [14], in experiment [15] and in experiment [16] was “inactive” in each case. Further, the activity change, negative = inhibition in experiment [9] is 6.38% (inactive). Moreover, the max response is 12.4% in [9] (setting [19]) and 21.9% in experiment [9] (setting [20]). Further, in experiment [10], the result was inactive.

Turning to `O=C(O)C1=CCCN(CCOC(c2ccc(C(F)(F)F)cc2)c2ccc(C(F)(F)F)cc2)C1`, the Potency in experiment [17] is > 46 µM (inactive); in [5], > 46 µM (inactive); in experiment [18], 2.51 µM (active). Moreover, the Potency result in experiment [7], in experiment [13] and in experiment [16] was “inactive” in each case. The outcome in [10] was inactive.

On to `CC(C)NC(=O)N1CCC2(CC1)CCN(C(=O)Oc1ccccc1)CC2`, for which the compound was classed as inactive in experiment [2], in experiment [4], in experiment [6] and in experiment [10]. For the same compound, the Potency result in experiment [11], in experiment [7] and in experiment [12] was “inactive” throughout. In addition, the figures for the Potency in experiment [5] and in experiment [13] were > 46 µM (inactive) and 25.1 µM (active), respectively. For the same compound, in [9], the activity change, negative = inhibition was 2.9% (inactive). The max response was -12.1% in experiment [9] (setting [19]) and -6.43% in experiment [9] (setting [20]).
